# Experimental data: PubChem BioAssay AID1508601 (ICCB-Longwood Screening Facility, Harvard Medical School, 2020)
# Hit rate of the full screen: of about 5,700 compounds, about 85 (1%) were called active. The sample holds actives, similar compounds and a random draw of the others, so the mix is not that of the screen. Cut-off read from the data, not from the text of the source: active = p53-positive nuclei above about 36% (passing the limit was not always enough); inactive = the rest.
# Key:
# [1] = nuclear p53 accumulation, HPV+ cells – imaging, p53-positive nuclei imaging, 24 h, 48 h (AID 1508601); details: 24/48 h
# [2] = target: Cellular tumor antigen p53 (Homo sapiens) (UniProt P04637); assay: as above; details: 24/48 h, stronger effect = higher value
# Chain of Cellular tumor antigen p53 (Homo sapiens) (P04637 whole entry, looked up): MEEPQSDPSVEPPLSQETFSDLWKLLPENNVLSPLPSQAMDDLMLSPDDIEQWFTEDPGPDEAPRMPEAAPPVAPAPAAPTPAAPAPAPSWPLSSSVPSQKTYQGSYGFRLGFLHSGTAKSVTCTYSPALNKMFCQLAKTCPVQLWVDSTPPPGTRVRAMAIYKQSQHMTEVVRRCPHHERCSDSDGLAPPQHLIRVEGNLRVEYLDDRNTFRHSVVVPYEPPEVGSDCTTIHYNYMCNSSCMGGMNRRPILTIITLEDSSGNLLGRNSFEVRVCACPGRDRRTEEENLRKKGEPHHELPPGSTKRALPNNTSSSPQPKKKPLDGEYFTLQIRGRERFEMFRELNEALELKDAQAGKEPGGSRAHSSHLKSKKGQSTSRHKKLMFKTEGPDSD
smiles,measurement,setting,value
CC=C(C)C(=O)NC(c1ccccc1)C(O)C(=O)OC1C[C@@]2(O)C(OC(=O)c3ccccc3)[C@@H]3[C@]4(OC(C)=O)COC4CC(O)[C@@]3(C)C(=O)C(OC(C)=O)C(=C1C)C2(C)C (some centres undefined),"nuclei count, normalised","[1]; measured here: cell number at 24 h, Library stock concentration: 3.33 mM",33.5%
same,"nuclei count, normalised","[1]; measured here: cell number at 48 h, Library stock concentration: 3.33 mM",28.1%
same,"p53-positive nuclei, normalised",[2]; Library stock concentration: 3.33 mM,1.63% (inactive)
same,"p53-positive nuclei, normalised","[2]; measured here: p53 positive nuclei at 24 h, Library stock concentration: 3.33 mM",-0.0935%
OC1CN2CCC(O)[C@H]2C(O)C1O (some centres undefined),"nuclei count, normalised","[1]; measured here: cell number at 24 h, Library stock concentration: 500 nM",98.9%
same,"nuclei count, normalised","[1]; measured here: cell number at 24 h, Library stock concentration: 1.5 uM",116%
same,"nuclei count, normalised","[1]; measured here: cell number at 24 h, Library stock concentration: 4.6 uM",110%
same,"nuclei count, normalised","[1]; measured here: cell number at 24 h, Library stock concentration: 13.7 uM",107%
same,"nuclei count, normalised","[1]; measured here: cell number at 24 h, Library stock concentration: 41 uM",109%
same,"nuclei count, normalised","[1]; measured here: cell number at 24 h, Library stock concentration: 123 uM",108%
same,"nuclei count, normalised","[1]; measured here: cell number at 24 h, Library stock concentration: 370 uM",107%
same,"nuclei count, normalised","[1]; measured here: cell number at 24 h, Library stock concentration: 1.111 mM",107%
same,"nuclei count, normalised","[1]; measured here: cell number at 24 h, Library stock concentration: 3.333 mM",105%
same,"nuclei count, normalised","[1]; measured here: cell number at 24 h, Library stock concentration: 10 mM",105%
same,"nuclei count, normalised","[1]; measured here: cell number at 48 h, Library stock concentration: 500 nM",102%
same,"nuclei count, normalised","[1]; measured here: cell number at 48 h, Library stock concentration: 1.5 uM",111%
same,"nuclei count, normalised","[1]; measured here: cell number at 48 h, Library stock concentration: 4.6 uM",108%
same,"nuclei count, normalised","[1]; measured here: cell number at 48 h, Library stock concentration: 13.7 uM",105%
same,"nuclei count, normalised","[1]; measured here: cell number at 48 h, Library stock concentration: 41 uM",110%
same,"nuclei count, normalised","[1]; measured here: cell number at 48 h, Library stock concentration: 123 uM",108%
same,"nuclei count, normalised","[1]; measured here: cell number at 48 h, Library stock concentration: 370 uM",106%
same,"nuclei count, normalised","[1]; measured here: cell number at 48 h, Library stock concentration: 1.111 mM",102%
same,"nuclei count, normalised","[1]; measured here: cell number at 48 h, Library stock concentration: 3.333 mM",106%
same,"nuclei count, normalised","[1]; measured here: cell number at 48 h, Library stock concentration: 10 mM",104%
same,"p53-positive nuclei, normalised",[2]; Library stock concentration: 500 nM,-0.0904% (inactive)
same,"p53-positive nuclei, normalised",[2]; Library stock concentration: 1.5 uM,0.192% (inactive)
same,"p53-positive nuclei, normalised",[2]; Library stock concentration: 4.6 uM,0.0933% (inactive)
same,"p53-positive nuclei, normalised",[2]; Library stock concentration: 13.7 uM,-0.133% (inactive)
same,"p53-positive nuclei, normalised",[2]; Library stock concentration: 41 uM,-0.107% (inactive)
same,"p53-positive nuclei, normalised",[2]; Library stock concentration: 123 uM,0.0873% (inactive)
same,"p53-positive nuclei, normalised",[2]; Library stock concentration: 370 uM,0.261% (inactive)
same,"p53-positive nuclei, normalised",[2]; Library stock concentration: 1.111 mM,-0.0118% (inactive)
same,"p53-positive nuclei, normalised",[2]; Library stock concentration: 3.333 mM,0.175% (inactive)
same,"p53-positive nuclei, normalised",[2]; Library stock concentration: 10 mM,-0.135% (inactive)
same,"p53-positive nuclei, normalised","[2]; measured here: p53 positive nuclei at 24 h, Library stock concentration: 500 nM",-0.068%
same,"p53-positive nuclei, normalised","[2]; measured here: p53 positive nuclei at 24 h, Library stock concentration: 1.5 uM",0.213%
same,"p53-positive nuclei, normalised","[2]; measured here: p53 positive nuclei at 24 h, Library stock concentration: 4.6 uM",-0.135%
same,"p53-positive nuclei, normalised","[2]; measured here: p53 positive nuclei at 24 h, Library stock concentration: 13.7 uM",-0.189%
same,"p53-positive nuclei, normalised","[2]; measured here: p53 positive nuclei at 24 h, Library stock concentration: 41 uM",0.0835%
same,"p53-positive nuclei, normalised","[2]; measured here: p53 positive nuclei at 24 h, Library stock concentration: 123 uM",0.197%
same,"p53-positive nuclei, normalised","[2]; measured here: p53 positive nuclei at 24 h, Library stock concentration: 370 uM",0.0352%
same,"p53-positive nuclei, normalised","[2]; measured here: p53 positive nuclei at 24 h, Library stock concentration: 1.111 mM",-0.189%
same,"p53-positive nuclei, normalised","[2]; measured here: p53 positive nuclei at 24 h, Library stock concentration: 3.333 mM",-0.0741%
same,"p53-positive nuclei, normalised","[2]; measured here: p53 positive nuclei at 24 h, Library stock concentration: 10 mM",0.108%
